Assay in all cases: PBM binding z-score (relative to random genomic background probes); higher = stronger binding; sequences stand for … in GC…GCGATTGACAGCGTAGAATGAAGG
In test [1] the test system is FXR:RXRa (NR concentration 270 nM, RXRa partner concentration 90 nM). In a few lines: (§1)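 Scanned fluorescence from custom Agilent 4×180K protein-binding microarrays was regression-normalized. Binding z-scores use random background probes as reference. Ligand-free nuclear receptor dimers were incubated on the arrays for 1 h and detected with antibodies against each partner (one per run).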

The test system of test [2] is LXRa homodimer (NR concentration 270 nM). In a few lines:
as §1

In test [3] the test system is LXRb homodimer (NR concentration 270 nM). The gist of the method:
as §1

In test [4] the test system is PPARa:RXRa (NR concentration 270 nM, RXRa partner concentration 90 nM). In a few lines: as §1
The subject of test [5] is PPARg:RXRa (NR concentration 180 nM, RXRa partner concentration 90 nM). In a few lines:
as §1

Test [6] relates to PPARg:RXRa 270nM:90nM, anti-RXR (NR concentration 270 nM, RXRa partner concentration 90 nM). In a few lines:
as §1

For test [7], the system named is PPARg:RXRa 30nM:10nM, anti-RXR (NR concentration 30 nM, RXRa partner concentration 10 nM). In a few lines:
as §1

The test system of test [8] is PPARg:RXRa 90nM:30nM, anti-RXR (NR concentration 90 nM, RXRa partner concentration 30 nM). In a few lines: as §1
Test [9] deals with PPARg:RXRa DBDmut IVT, anti-RXR (DBD mutation: RXRa K156A/R161A, NR concentration 270 nM, RXRa partner concentration 90 nM). The gist of the method:
as §1

Test [10] deals with PPARg:RXRa IVT, anti-PPARg (NR concentration 270 nM, RXRa partner concentration 90 nM). The gist of the method: as §1
Test [11] concerns PPARg DBDmut:RXRa IVT, anti-PPARg (DBD mutation: PPARg1 K132A/R137A, NR concentration 270 nM, RXRa partner concentration 90 nM). In a few lines:
as §1

The test system of test [12] is PPARg DBDmut IVT, anti-PPARg (DBD mutation: PPARg1 K132A/R137A, NR concentration 270 nM). The gist of the method: as §1
Test [13] has as its system PPARg homodimer (NR concentration 180 nM). In a few lines:
as §1

The test system of test [14] is PXR:RXRa (NR concentration 270 nM, RXRa partner concentration 90 nM). In a few lines:
as §1

For test [15], the system named is PXR homodimer (NR concentration 270 nM). In a few lines:
as §1

Test [16] relates to RARa:RXR (NR concentration 270 nM, RXRa partner concentration 90 nM). The gist of the method: as §1
Test [17] has as its system RARa homodimer (NR concentration 270 nM). The gist of the method:
as §1

In test [18] the test system is RARb:RXRa (NR concentration 270 nM, RXRa partner concentration 90 nM). The gist of the method: as §1
In test [19] the test system is RARb homodimer (NR concentration 270 nM). In a few lines: as §1

As for CCTACTGGTCCAAGGTCATTGATCAGTCAAAGCA, the PBM binding z-score in test [1] is 3.53; in [2], 2.3; in test [3], 0.894; in [4] it was 3.59; in test [5], 1.77; in test [6], 3.04. Also, the PBM binding z-score in test [7] was 0.847; in test [8] it was 2.12; in test [9], 0.394; in [10], 1.68; in [11], -0.223; in test [12] it was -0.605. For the same sequence, the PBM binding z-score in test [13] came to 3.61; in [14] it was 4.18; in test [15], 2.61; in test [16], 4.13; in [17], 1.23; in [18], 3.33. In test [19], this sequence came in with a PBM binding z-score of 3.76.
Consider ACTCGGAGGACAAAGGTCAGGGCTACGCCAGTGA, for which the PBM binding z-score in test [1] was 4.61; in test [2], 1.43; in test [3], -0.0403; in test [5], 9.17; in [6], 7.08; in test [7] it was 5.85. The PBM binding z-score in [8] is 7.6; in test [9] it was 0.813; in test [10], 3.76; in test [11], 0.115; in test [12] it was -0.434; in test [13], 4.95. The PBM binding z-score is 4.18 in [14]; 0.463 in test [15]; 5.81 in test [16]; 1.53 in test [17]; 4.69 in test [18]; 4.65 in test [19].
Turning to GCTGCTAGGTCAACTGATGGTCATCTAAAGCTCG, the PBM binding z-score in [1] was found to be 4.19; in test [2], 0.86; in test [3], 0.134; in [4], 3.75; in [5], 2.92; in [6] it was 3.32. For the same sequence, the PBM binding z-score in test [7] was found to be 0.892; in [8], 2.34; in test [9], 5.18; in test [10] it was 4.36; in test [11], 0.236; in test [12], 0.14. Further, the PBM binding z-score in test [13] was 2.42; in [14], 2.17; in [15], -0.491; in test [16] it was 3.74; in test [17] it was 0.102; in test [18] it was 4.32. Further, the PBM binding z-score in test [19] amounted to 3.66.
Turning to AGTCAAAGTTGAGGACGAGGTAACGTAAAGCACG, the PBM binding z-score was 0.359 in [1]; -0.388 in [2]; -0.483 in [3]; 0.937 in [4]; 1.44 in [5]; 1.74 in test [6]. Also, the PBM binding z-score is 0.562 in test [7]; 0.984 in [8]; -0.189 in [9]; 0.639 in [10]; 0.307 in test [11]; -0.0552 in test [12]. Further, the PBM binding z-score in test [13] was 0.137; in test [14] it was 0.261; in test [15], -0.0592; in [16] it was 0.951; in [17] it was 0.0325; in [18], 1.46. The sequence further came in with a PBM binding z-score in test [19] of 1.01.
With TCTCGGAGGAAACGAAAGGTCAGAGCTCGACATC, the PBM binding z-score in test [1] was 1.86; in test [2] it was 2.91; in test [3], -0.0498; in [4], 3.66; in test [5], 1.74; in [6], 3.9. Besides, the PBM binding z-score was 2.92 in test [7]; 3.77 in test [8]; 1.21 in test [9]; 0.961 in test [10]; -0.0511 in test [11]; -0.298 in test [12]. Moreover, the PBM binding z-score in [13] was found to be 2.23; in [14], 3.7; in [15], 0.181; in [16], 4.48; in test [17] it was 1.31; in [18], 3.73. Further, the PBM binding z-score in [19] amounted to 4.28.
In the case of TACCCTAGGTCATTGGGCCAGTATAGTACGCATC, the PBM binding z-score in test [1] is 4.66; in test [2] it was 8.18; in test [3], 3.83; in test [4] it was 4.06; in [5], 4.27; in test [6], 4.04. Moreover, the PBM binding z-score is 1.23 in test [7]; 2.96 in [8]; 3.2 in test [9]; 4.36 in test [10]; 0.464 in test [11]; 0.484 in test [12]. The PBM binding z-score is 1.89 in test [13]; 1.94 in test [14]; 0.578 in test [15]; 2.56 in test [16]; 0.228 in test [17]; 3.87 in [18]. The same sequence yielded a PBM binding z-score in test [19] of 3.25.
Consider TCTTGTAGGTCAATAGAGGTTAAGAAAGTGCGCT, for which the PBM binding z-score in test [1] amounted to 4.77; in test [2] it was 3.93; in [3], 1.17; in test [4], 5.13; in [5] it was 6.67; in [6] it was 5.94. The PBM binding z-score in test [7] stood at 4.32; in [8] it was 5.5; in [9], 7.07; in [10], 7.76; in [11], 2.66; in [12], 2.4. Moreover, the PBM binding z-score in test [13] is 2.69; in test [14] it was 5.67; in test [15], 0.719; in test [16] it was 4.2; in test [17], 1.13; in [18], 4.09. For the same sequence, in test [19], the PBM binding z-score was 3.81.

The values above are taken from the supplement of paper PMC6555819.
